Several values for one entry are separate records, joined by “and”; a condition that tells them apart may be missing. Equal entries are not always repeated. Screen size: about 16,000 compounds; about 5,100 (32%) were called active. Inconclusive results (about 25%) are left out. Calls follow the shape of the dose curve; as a rule, active = well fitted curve in the direction sought with a large enough effect; inconclusive = small, poorly fitted or top-dose-only effect, or effect the other way; inactive = no such curve, though single readings can be large or run the other way. The list shows a part of the results.
% is scaled to controls: 0 for no effect and ±100 for the full control effect.

Chain of Cytochrome P450 3A4 (Homo sapiens) (P08684 whole entry, looked up): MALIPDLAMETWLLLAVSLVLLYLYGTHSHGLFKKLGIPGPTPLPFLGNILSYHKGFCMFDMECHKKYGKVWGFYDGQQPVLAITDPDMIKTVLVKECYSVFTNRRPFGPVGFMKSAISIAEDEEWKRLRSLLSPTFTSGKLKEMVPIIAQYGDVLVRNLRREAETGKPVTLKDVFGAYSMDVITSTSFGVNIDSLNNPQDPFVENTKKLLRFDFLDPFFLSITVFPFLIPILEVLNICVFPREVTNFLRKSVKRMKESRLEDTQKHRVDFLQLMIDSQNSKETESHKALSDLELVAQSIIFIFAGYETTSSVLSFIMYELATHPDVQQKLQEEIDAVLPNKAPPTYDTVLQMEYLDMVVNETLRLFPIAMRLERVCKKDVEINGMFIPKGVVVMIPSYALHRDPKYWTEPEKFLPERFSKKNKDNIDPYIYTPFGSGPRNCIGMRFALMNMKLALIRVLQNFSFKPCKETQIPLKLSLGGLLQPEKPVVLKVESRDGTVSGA

The assay addresses Cytochrome P450 3A4 (Homo sapiens) (UniProt P08684). As to the kind of experiment: Cytochrome panel assay with activity outcomes. Particulars: recombinant CYP, pro-luciferin dealkylation, luminescence, p450-cyp3a4; series mostly up to 57.1 µM.
Consider `O=C(CCNC(=O)Cn1cnc2ccccc2c1=O)NCC1COc2ccccc2O1` (stereo unspecified), for which the activity, negative = inhibition is 5.27% [at 2.29 µM] (inactive).
Take `CO[C@]1(NC(=O)C2SC(=C(C(N)=O)C(=O)O)S2)C(=O)N2C(C(=O)O)=C(CSc3nnnn3C)CS[C@H]21` (stereo partly specified): the AC50 result was “inactive”.
In the case of `COc1cccc(Nc2ncc3nc(C)c(=O)n(CCc4ccccc4)c3n2)c1`, the AC50 was 7.94 µM (active).
As for `O=C(O)/C=C\C(=O)Nc1ncn[nH]1`, the activity, negative = inhibition is -3.91% [at 11.4 µM] (inactive).
For `c1cncc(-c2cc(NCc3cccs3)ncn2)c1`, the AC50 is 2.51 µM (active).
The same measure, in the same setting: as for `Cc1ccc(C(=O)/C=C2\NCC(C)NC2=O)cc1` (stereo unspecified), the entry is “inactive”; as for `COCC(C)NCc1cccc(C)c1` (stereo unspecified), “inactive”.
Consider `O=C1N=C(N2CCOCC2)S/C1=C\C=C/c1ccccc1`, for which the AC50 result is “inactive”.
On to `CCCCCc1nnc(NC(=O)C(=O)OCC)s1`, for which the activity, negative = inhibition is 1.6% [at 2.29 µM] (inactive).
Consider `O=c1n(CCCN2CCN(c3cccc(Cl)c3)CC2)nc2ccccn12`, for which the AC50 result was “inactive”.
On the same count and under the same terms, then `COc1ccc(-c2nc3cnc(N4CCN(C)CC4)nc3n(C3CC3)c2=O)cc1`, with “inactive”; and `CCn1c2ccccc2c2cnc(N=CN(C)C)c(C#N)c21`, with 7.94 µM (active); and `O=C(NCCOC(=O)c1ccc(C(=O)OCCNC(=O)c2cccnc2)s1)c1cccnc1`, with 2.51 µM (active).
On the same count and under the same terms, as for `O=C(O)c1ccccc1-c1ccc(/C=c2\sc3nc4cc(Br)cnc4n3c2=O)o1`, the entry is “inactive”; as for `CCOC(=O)CSc1n[nH]c(NC(=O)c2cccc(C(F)(F)F)c2)n1`, “inactive”.
Consider `CCNC(=S)NNC(=O)c1cc(C2CC2)nc2ccccc12`, for which the activity, negative = inhibition was -10.5% [at 2.29 µM] (inactive).
On the same count and under the same terms, then `NS(=O)(=O)c1ccc(N=Nc2ccc[nH]c2=O)cc1`, with -13.7% [at 11.4 µM] (inactive).
`CCc1ccc(CSc2nccn2-c2ccccc2)cc1`: the AC50 was 14.1 µM (active).
Still for that read-out and setting: as for `O=C(CN1CCN(C2CCCCC2)CC1)NCCC1=CCCCC1`, the entry is “inactive”.
For `COc1ccccc1-c1ccc2ncnc(NCCNC(C)=O)c2c1`, the AC50 was 20 µM (active).
The same measure, in the same setting: then `O=C(COC(=O)c1cccc(S(=O)(=O)N2CCN(c3ccccc3)CC2)c1)NCc1ccco1`, with 12.6 µM (active).
The same measure, in the same setting: then `Cc1cccc(N(C)S(=O)(=O)c2ccc3[nH]c(=O)c(=O)[nH]c3c2)c1`, with 14.1 µM (active).
Same read-out and setting: then `Cc1ccc(/C=C/C(=O)NC(=S)Nc2ccccc2C(=O)NC2CCCCC2)cc1`, with 8.91 µM (active); and `CN1CCN(c2nc3cc(C(F)(F)F)ccc3n3cccc23)CC1`, with “inactive”.
`CCCCNC(=O)CCn1c(=S)[nH]c2cc3c(cc2c1=O)OCO3`: the concentration at half-maximal activity (AC50) is 3.98 µM (active).
Turning to `CN(Cc1cnc2nc(N)nc(N)c2n1)c1ccc(C(=O)N[C@H](CCC(=O)O)C(=O)O)cc1`, the activity, negative = inhibition is 1.58% [at 25.6 µM] (inactive).
Consider `COC(=O)N/N=C\C=C\c1ccc2c(c1)OCO2`, for which the AC50 result was “inactive”.
On the same count and under the same terms, as for `O=C1c2ccccc2C(=O)N1CCCCN(C(=O)c1cccc([N+](=O)[O-])c1)c1ccc(Cl)cc1`, the figure is 11.2 µM (active).
Still for that read-out and setting: as for `Cc1ccccc1OC/C(O)=C(\C#N)c1nc2ccccc2[nH]1`, the entry is “inactive”.
`COc1cccc(/C(O)=C2/C(=O)C(=O)N(Cc3cccnc3)C2c2ccco2)c1` (stereo unspecified): the AC50 is 14.1 µM (active).
For `Cc1cccc(CNc2ncncc2-c2ccc(C(=O)N(C)C)cc2)c1`, the concentration at half-maximal activity (AC50) is 0.631 µM (active).
Same read-out and setting: as for `COCCn1c(=O)c(-c2cccs2)nc2cnc(OC)nc21`, the figure is 10 µM (active).
As for `CN(C)CC[C@H](c1ccc(Cl)cc1)c1ccccn1`, the AC50 entry is “inactive”.
On the same count and under the same terms, then `CC1(C)Cc2c(ccc3ccccc23)C(=O)N1`, with “inactive”; and `Cc1cc(NC(=O)COC(=O)c2ccc(NS(=O)(=O)c3ccc(C)c(C)c3)cc2)no1`, with 5.01 µM (active).
`CCCCNC(=O)C1CC(=O)N(c2ccc(OC)cc2)C1c1ccc(OC)cc1` (stereo unspecified): the activity, negative = inhibition is 3.58% [at 2.29 µM] (inactive).
Still for that read-out and setting: then `CCOC(=O)N/N=C1/C[C@@H](O)[C@@H](O)[C@@H]2[C@@H]3C(=O)N(C(C)(C)C)C(=O)[C@H]3CC[C@H]12`, with -10.6% [at 11.4 µM] (inactive).
For `Fc1ccc(Nc2ncnc3ccc(-c4ccoc4)cc23)cc1`, the concentration at half-maximal activity (AC50) was 15.8 µM (active).
On the same count and under the same terms, then `CCCCN(C)Cc1c(C)[nH]c2ccc(Cl)cc2c1=O`, with “inactive”; and `CC(=O)N1CCC2(CC1)CCN(c1ccc(-c3ccccc3)cc1)CC2`, with “inactive”; and `Cc1ccc(Nc2nnc(-c3ccc4c(c3)OCO4)o2)c(C)c1`, with 3.16 µM (active).
With `CCC/C=C(\CCC)C(NC(=O)c1ccc(C(=O)OC)cc1)c1ccc(C(=O)OC)cc1` (stereo unspecified), the AC50 is 15.8 µM (active).
Same read-out and setting: as for `COc1ccc(C(=O)N/N=C2/SCC(=O)N2Cc2ccc3c(c2)OCO3)cc1OC`, the figure is 1.12 µM (active); as for `CN1CCN(c2ncnc3ccc(-c4ccccc4C#N)cc23)CC1`, 15.8 µM (active).
For the compound `CCCOC(=O)c1ccc(NC(=O)c2cn(CC)c3nc(C)ccc3c2=O)cc1`, the AC50 result is “inactive”.
With `c1ccc(Nc2ncncc2-c2ccc3c(c2)OCO3)cc1`, the AC50 is 0.794 µM (active).
The same measure, in the same setting: then `Cc1ccc(OCCOCCn2ccnc2)c(Br)c1`, with 0.562 µM (active).
The same measure, in the same setting: as for `O=c1nc(-c2ccccc2)cn[nH]1`, the entry is “inactive”.
`CCOC(=O)CCN1C(=O)[C@H]2[C@H]3[C@H](O)[C@H](O)C/C(=N/OC[C@@H](O)COCc4ccco4)[C@@H]3CC[C@@H]2C1=O`: the activity, negative = inhibition is -16.7% [at 11.4 µM] (inactive).
The same measure, in the same setting: as for `CCS(=O)(=O)N1CCC(C(=O)NCc2cccnc2)CC1`, the figure is -2.97% [at 2.29 µM] (inactive).
On to `C[C@@H](c1ccccc1)N1C(=O)[C@H]2[C@@H]3[C@H](O)[C@H](O)CC(=O)[C@H]3CC[C@H]2C1=O`, for which the activity, negative = inhibition was -24.3% [at 11.4 µM] (inactive) and -16.6% [at 11.4 µM] (inactive).
`COc1ccc(CNC(=O)C2CC(c3cccc([N+](=O)[O-])c3)=NO2)cc1` (stereo unspecified): the AC50 is 6.31 µM (active).
Take `Cc1ccc(-c2c3c(nc4sc(C(N)=O)c(N)c24)CCC3)cc1`: the activity, negative = inhibition is 0.806% [at 2.29 µM] (inactive).
`NNC(=O)[C@@H](O)[C@H](O)[C@H](O)CO`: the activity, negative = inhibition is 0.183% [at 11.4 µM] (inactive).
Still for that read-out and setting: then `O=C(CCN1CCOCC1)Nc1ccc(F)cc1F`, with -14.9% [at 11.4 µM] (inactive).
As for `COc1cc(/C=C\C(=O)N2CCC=CC2=O)cc(OC)c1OC`, the activity, negative = inhibition was -8.08% [at 25.6 µM] (inactive).
For `CN(CC(=O)O/N=C(\N)c1ccccn1)S(=O)(=O)c1ccccc1`, the AC50 result was “inactive”.
On the same count and under the same terms, then `COCCCNC(=O)CCC(=O)Nc1ccc2nc(N3CCOCC3)cc(C)c2c1`, with 12.6 µM (active); and `CCCCC(=O)NCCc1c(Cc2ccccc2)[nH]c2ccccc12`, with 0.794 µM (active).
Same read-out and setting: as for `NC/C=C\C(=O)O`, the entry is “inactive”; as for `CCC1(c2ccccc2)C(=O)NCNC1=O`, “inactive”.
The same measure, in the same setting: then `CCNc1ncc2nc(-c3ccc(F)cc3)c(=O)n(CCOC)c2n1`, with “inactive”; and `CCN(CC)CCOc1ccc2nc(N(C)C)sc2c1`, with “inactive”.
As to `Cc1ccccc1N1CCN(S(=O)(=O)C[C@@]23CC[C@H](C[C@H]2NC(=O)[C@@H](N)CCS(C)(=O)=O)C3(C)C)CC1`, the AC50 was 3.16 µM (active).
Same read-out and setting: then `C=CCSc1nc(Oc2ccccc2)c2sccc2n1`, with 10 µM (active); and `CCc1ccc(OCC(=O)Nc2ccc(-c3nc4ccccc4o3)c(O)c2)cc1`, with “inactive”.
Still for that read-out and setting: as for `CCOC(=O)Cc1csc(NC(=O)c2ccc(Cl)nc2)n1`, the figure is 14.1 µM (active).
Regarding `COC(=O)[C@@H]1O[C@@H](c2c(OC)c(OC)c(C)c(OC)c2OC)[C@H](C)[C@@H](O)[C@@H]1C`, the activity, negative = inhibition is -7.25% [at 11.4 µM] (inactive).
Turning to `CSc1ccc(C#N)cc1NC(=O)c1cccc(Cl)c1`, the concentration at half-maximal activity (AC50) was 25.1 µM (active).
Take `CCOC(=O)C1=C(C)C(c2ccccc2OC)NC(=S)N1` (stereo unspecified): the activity, negative = inhibition was -19.1% [at 2.29 µM] (inactive).
With `COc1ccccc1NC(=O)CN1CCN(c2ccccc2F)CC1`, the AC50 result is “inactive”.
Regarding `Cc1noc(C)c1-c1nc(NC2CCNCC2)c2ccccc2n1`, the AC50 result was “inactive”.
Consider `Cc1ncc2c(c1O)COP(=O)(O)OC2`, for which the AC50 entry is “inactive”.
Same read-out and setting: as for `COCC(=O)N1CCC2(CC1)CN(C(=O)Nc1ccccc1)C2`, the entry is “inactive”; as for `O=C(OCCNC(=O)c1ccc2ccccc2n1)c1ccc(F)cc1`, 14.1 µM (active).
Take `COc1ccc(O[C@H]2C=C[C@@H](c3ccccc3)O[C@@H]2CO/N=C(\C)CCN2CCCc3nc(C)c(C)cc32)cc1`: the AC50 is 3.16 µM (active).
Consider `COc1ccc(CCNC(=O)COc2ccc(S(=O)(=O)NC3CCCCC3)cc2Cl)cc1`, for which the AC50 was 7.08 µM (active).
Still for that read-out and setting: then `COc1ccc([N+](=O)[O-])cc1N(CC(O)CN(CC(C)C)CC(C)C)S(=O)(=O)c1ccccc1` (stereo unspecified), with 1.12 µM (active).
On to `CN(C)c1ccc(-c2cncnc2NCc2ccccc2)cc1`, for which the half-maximal activity concentration (AC50) is 0.0316 µM (active).
On the same count and under the same terms, then `COc1ccccc1-c1ccc2ncnc(Nc3ccccc3)c2c1`, with 12.6 µM (active); and `C#CCSc1nnc(-c2sc(-c3ccccc3)nc2C)n1C`, with 1 µM (active).
On to `CCC(=O)OCN1C(=O)C=CC1=O`, for which the activity, negative = inhibition is 2.64% [at 11.4 µM] (inactive).
Same read-out and setting: as for `Cc1sc(NC(=O)c2ccco2)c(C(c2cccnc2)N2CCN(C)CC2)c1C` (stereo unspecified), the figure is -28.9% [at 2.29 µM] (inactive); as for `C[C@@H](CNC(N)=O)NC(N)=O`, -2.29% [at 11.4 µM] (inactive).
For the compound `O=C1c2ccccc2C(=O)N1C[C@]1(C(=O)O)NCCS1(=O)=O`, the activity, negative = inhibition is 8.42% [at 11.4 µM] (inactive).
For the compound `CCOC(=O)c1[nH]c(C)c(C)c1C`, the AC50 entry is “inactive”.

A word on the AC50: it is the concentration at which the activity in the assay is half-maximal.
